PubChem BioAssay (NCATS)
Records with an inconclusive call do not appear. Unmarked numbers belong to inactive results. The call rests on the fitted dose curve; in most records, active means well fitted cell-killing curve with a large enough effect; inconclusive means small, poorly fitted or top-dose-only effect; inactive means flat fitted curve, though single readings scatter.

Assay: Cell Viability - LYMP2-021 (AID 974); further: on the % scale 0 is the no-effect control and ±100 the full control effect
Settings: LYMP2-021 lymphoblastoid cells viability; series mostly up to 92.2 µM; activity change, negative = cytotoxicity: at the top concentration
Summary of the method: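 AC50 values come from Hill-equation fits to CellTiter-Glo luminescence (ATP content), read after 24 hour compound exposure at 37 C of 2500 LYMP2-021 lymphoblastoid cells/well; tetraoctylammonium bromide as positive control.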
Further: nearly all actives have a fitted effect of over 55% in size.

Row | SMILES | activity change, negative = cytotoxicity
1 | CCN(C(=O)N(CC)c1ccccc1)c1ccccc1 | -19.4%
2 | CCNc1cc(O)ccc1C | -10.3%
3 | Cc1ccc(C(=O)O)cc1 | -1.08%
4 | C=Cc1ccccn1 | -1.1%
5 | CC(C)C(C)C | -3.48%
6 | CCCCC(=O)N(C)C | -2.34%
7 | Nc1cc(S(=O)(=O)O)ccc1O | 3.09%
8 | O=C1OC(=O)c2c(Br)c(Br)c(Br)c(Br)c21 | 3.02%
9 | Cc1cccc2sc(N)nc12 | -1.73%
10 | CN(C)c1cccc(O)c1 | -2.08%
11 | BrC(Br)C(Br)Br | 0.805%
12 | CC(=O)c1ccccn1 | -15.8%
13 | O=P(O)(OCc1ccccc1)OCc1ccccc1 | -5.48%
14 | CC(N)CN (configuration not stated) | -7.69%
15 | OC1CCCC1 | 2.6%
16 | OCCO | -2.95%
17 | Cc1ccc2nc(-c3ccc(N)cc3)sc2c1S(=O)(=O)O | -5.09%

Row | SMILES | activity change, negative = cytotoxicity
18 | CCOC(=O)OCC | -1.76%
19 | Nc1cccc(C(F)(F)F)c1 | 2.58%
20 | ClCCl | -0.0471%
21 | CN(C)CCCCl | -0.627%
22 | CSCCC=O | -3.47%
23 | C=C(C)OC(C)=O | -4.8%
24 | C1CCCC1 | -2.86%
25 | CCCCCCCCC/C=C/CC1CC(=O)OC1=O (configuration not stated) | -6.57%
26 | Cc1cc(C)cc(O)c1 | -2.14%
27 | CCC(O)C(C)(C)C (configuration not stated) | -3.6%
28 | CCCCCCCCCCCCC1CO1 (configuration not stated) | -2.26%
29 | CC/C=C/C#N | 0.781%
30 | NC(=S)NNC(N)=S | -2.58%
31 | Cc1ccc(C(C)(C)C)cc1 | 1.56%
32 | Cc1ccc(C)c(N)c1 | -0.307%
33 | CC(C)c1ccccc1 | -5.42%

Assay: Cell Viability - LYMP2-023 (AID 975);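 further: cellular ATP measured by luciferase luminescence as viability proxy; plate controls were DMSO only for no effect and 92 µM tetraoctylammonium bromide control for full effect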
Settings: LYMP2-023 lymphoblastoid cell viability; series mostly up to 92.2 µM; activity change, negative = cytotoxicity: at the top concentration
Summary of the method: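 Intracellular ATP, read by CellTiter-Glo luminescence, reports viability after 24 hr compound exposure at 37 C. 2500 lymphoblastoid cells/well (LYMP2-023) seeded 5 hr beforehand; Hill fits give AC50; positive control tetraoctylammonium bromide.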

Row | SMILES | activity change, negative = cytotoxicity
34 | CCN(C(=O)N(CC)c1ccccc1)c1ccccc1 | 0.132%
35 | CCNc1cc(O)ccc1C | -8.33%
36 | Cc1ccc(C(=O)O)cc1 | -9.09%
37 | C=Cc1ccccn1 | -2.5%
38 | CC(C)C(C)C | -6.78%
39 | CCCCC(=O)N(C)C | -0.0691%
40 | O=C1OC(=O)c2c(Br)c(Br)c(Br)c(Br)c21 | -2.31%
41 | Cc1cccc2sc(N)nc12 | -1.66%
42 | CN(C)c1cccc(O)c1 | -4.43%
43 | BrC(Br)C(Br)Br | 0.299%
44 | CC(=O)c1ccccn1 | -0.589%
45 | CC(N)CN (configuration not stated) | 0.47%
46 | OC1CCCC1 | -8.8%
47 | Cc1ccc(N(C)C)cc1 | 0.363%
48 | OCCO | 0.778%
49 | Cc1ccc2nc(-c3ccc(N)cc3)sc2c1S(=O)(=O)O | -3.72%
50 | CCOC(=O)OCC | -2.55%

Row | SMILES | activity change, negative = cytotoxicity
51 | Nc1cccc(C(F)(F)F)c1 | 3.08%
52 | ClCCl | -2.85%
53 | O=C(O)c1ccccc1Cl | -0.248%
54 | CSCCC=O | 0.142%
55 | C=C(C)OC(C)=O | 1.05%
56 | C1CCCC1 | -8.53%
57 | CCCCCCCCC/C=C/CC1CC(=O)OC1=O (configuration not stated) | -8.24%
58 | Cc1cc(C)cc(O)c1 | 2.15%
59 | CCC(O)C(C)(C)C (configuration not stated) | -3.59%
60 | CCCCCCCCC | 5.34%
61 | CC(=O)c1nccs1 | 0.265%
62 | Clc1ccc(Cl)c(Cl)c1Cl | -2.63%
63 | CC/C=C/C#N | -0.272%
64 | NC(=S)NNC(N)=S | 8.14%
65 | Cc1ccc(C(C)(C)C)cc1 | 3.29%
66 | Cc1ccc(C)c(N)c1 | 2.18%
67 | CC(C)c1ccccc1 | -2.97%
